Measurements reported in PubChem BioAssay.

test: probe aWnt5a binding to arrayed compounds – biochemical, biotinylated probe, 635/667 nm fluorescence, primary screen (AID 1113); settings: small-molecule microarray, higher = more signal;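 also: score merges 667 nm fluorescence intensity with signal-to-noise per printed feature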

SMILES	composite z-score
O=C1O[C@H](Cc2ccccc2)[C@@H]2[C@H]3C=CCCC=C3CN2[C@H]1Cc1ccc(O)cc1	-0.0991
CN1C(=O)[C@@H]2[C@@H](CC(COc3ccccc3)=C3[C@@H](CCc4ccccc4)OB(O)C[C@@H]32)C1=O	-0.156
CCOC(=O)C[C@H]1[C@H](OC(=O)Cc2ccc3c(c2)OCO3)[C@@H](NC(=O)Cc2ccc(OC)cc2)c2cc(OCCCO)ccc2N1C(=O)Cc1ccc(OC)cc1	-0.147
CN(C)CCCNC(=O)[C@@]1(Cc2ccccc2I)c2ccccc2C(=O)N(C2CCCCC2)[C@H]1c1ccc(CO)cc1	-0.0057
CCCCC(=C=CC[C@H](O)c1ccc(CO)o1)CCO	-0.124
COC(=O)[C@@]1(Cc2ccc(F)cc2)[C@H]2c3cc(C(=O)N(C)C)n(C)c3C[C@H]2CN1C(=O)c1ccccc1	0.0095
CC1CC/C=C\[C@H]2OC34C=CCN(c5ccc(Cl)cc5)C(=O)[C@H]3N(CCCCCCO)C(=O)[C@]4(C)C2C(=O)O1 (stereo not given in full)	-0.262
O=C1C[C@]2(c3ccc([N+](=O)[O-])cc3)C(=O)N(C3CC3)c3cc(CO)ccc3[C@H]2N1C1CCCCC1	-0.178
CCCC[C@H]1C[C@@H]1[C@@H]1N(C(C)=O)[C@H](c2cccc(OC)c2)CC12CC2	-0.0276
Cc1ccc(S[C@]2(C(=O)NCC(F)(F)F)CC(=O)N(Cc3ccccc3C(F)(F)F)[C@@H]2c2ccc(CO)cc2)cc1	-0.199
Cc1ccc(S[C@]2(C(=O)NCCCN(C)C)CC(=O)N(C3Cc4ccccc4C3)[C@@H]2c2ccc(CO)cc2I)cc1	0.0792
N#Cc1ccc(C(O)C2C=CC3C(=O)NC(=O)C3N2Nc2ccc(Cl)cc2Cl)cc1 (stereo not given)	0.0438
O=C1O[C@@H](c2ccccc2)[C@@H](c2ccccc2)N2[C@@H](c3ccccc3OCCO)[C@]3(C(=O)Nc4ccc(C#CCCO)cc43)[C@@H](C(=O)NC[C@H](O)c3ccccc3)[C@H]12	0.489
COc1ccc([Si](C)(C)[C@@H]2[C@@H](CC(=O)N3Cc4ccccc4C[C@H]3CO)O[C@]3(C(=O)N(Cc4ccc(N5CCOC5=O)cc4)c4ccccc43)[C@H]2C)cc1	-0.119
COc1ccccc1CN1C(=O)c2ccccc2[C@](Cc2ccccc2I)(C(=O)NCC(C)C)[C@@H]1c1ccc(CO)cc1	-0.0529
CC(C)(C)OC(=O)CC[C@@]1(C(=O)NCCN2CCOCC2)N=C(c2ccc(OCCCO)cc2)O[C@@H]1c1ccccc1CN=[N+]=[N-]	0.0219
CC(C)=CCCC(C)=CC(O)C1C=CC2C(=O)NC(=O)C2N1Nc1ccccn1 (stereo not given)	0.176
CC(C)N1C(=O)c2ccccc2[C@](C)(C(=O)NCC(F)(F)F)[C@@H]1c1ccc(CO)cc1	0.0031
Cc1ccc(S[C@]2(C(=O)NCc3ccccc3)CC(=O)N(Cc3ccccc3C(F)(F)F)[C@@H]2c2ccc(CO)cc2)cc1	-0.0778
Cc1ccccc1C(O)C1C=CC2C(=O)N(c3ccccc3)C(=O)C2N1Nc1ccccc1 (stereo not given)	0.0437
O=C1OCCC=C[C@H]2OC34C=CCN(c5ccc6ccccc6c5)C(=O)[C@H]3N(CCO)C(=O)[C@@H]4C12 (stereo not given in full)	-0.219
COCCCNC(=O)[C@@H]1c2ccccc2C(=O)N(Cc2ccc(OC(F)(F)F)cc2)[C@H]1c1ccc(CO)cc1	0.0215
CCC(CC)C(O)C1C=CC2C(=O)N(c3ccccc3)C(=O)C2N1Nc1ccccc1F (stereo not given)	0.612
C=C1C(=O)C=C2CN(C(=O)c3ccccc3)[C@@](Cc3ccc(OC)cc3)(C(=O)OC)[C@@H]12	0.164
O=C(NC1CC1)[C@@H]1c2ccccc2C(=O)N(Cc2cc(C(F)(F)F)cc(C(F)(F)F)c2)[C@H]1c1ccc(CO)cc1	-0.0203
COC(=O)c1cccc([C@H]2OC(=CC(=O)OC(C)C)C[C@@H](c3cccc(C(=O)OC)c3)O2)c1	0.4
COc1cc(C(O)C2C=CC3C(=O)N(c4ccccc4)C(=O)C3N2Nc2ccccc2F)cc(OC)c1OC (stereo not given)	0.0357
COCCOC(=O)N1C(=O)[C@@]2(c3cc(C#CCC(C(=O)OC)C(=O)OC)ccc31)[C@H](c1ccc(O)cc1)N1[C@H](c3ccccc3)[C@H](c3ccccc3)OC(=O)[C@H]1[C@@H]2C(=O)Nc1nc2ccccc2s1	-0.0684
COc1ccc([Si](C)(C)[C@@H]2[C@@H](CC(=O)N(CCO)Cc3ccccc3)O[C@]3(C(=O)N(Cc4ccc(N5C(=O)c6cccc7cccc5c67)cc4)c4ccccc43)[C@H]2C)cc1	-0.124
C[C@@H]1ON(c2ccc(I)cc2)[C@H](c2cccc(NC(=O)OCC3c4ccccc4-c4ccccc43)c2)[C@H]1C(=O)N1C(=O)OC[C@H]1Cc1ccccc1	-0.142
